Laboratory results reported in PubChem BioAssay AID1159580 (chemical genetic matrix, 2015).
Values joined by “and” are separate entries in the source; they are usually repeats but may differ in a detail not shown here. Equal values may be shown once. Hit rate of the full screen: of about 5,500 compounds, about 2,000 (36%) were called active. About 18% were inconclusive and are not listed. Rule as the data show it: active = normalized growth mostly below about 0.91 (no sharp cut-off); inconclusive = no clear call, values can overlap the other calls; inactive = mostly above about 0.92. This is one part of the list.

Assay: chemical genetic growth profiling, strain panel (AID 1159580);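 also: tested at 20 µM; growth read once vehicle control cultures reached saturation at 30 °C; 1 = growth at the plate median or of vehicle wells; lower values mean less growth of the strain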
Conditions: S. cerevisiae deletion strains, growth OD

Measured: normalized growth

C[C@H](COc1ccccc1)N[C@H](C)[C@H](O)c1ccc(O)cc1
inactive: locus YAL021C, strain ccr4, stronger effect = lower value 0.964 | locus YAL026C, strain drs2, stronger effect = lower value 0.974 | locus YAL030W, strain snc1, stronger effect = lower value 0.999 | locus YBL061C, strain skt5, stronger effect = lower value 1.01 | locus YBR009C, strain hhf1, stronger effect = lower value 1 | locus YBR021W, strain FUR4, stronger effect = lower value 0.986 | locus YBR023C, strain chs3, stronger effect = lower value 0.981 | locus YBR171W, strain sec66, stronger effect = lower value 0.997 | locus YBR229C, strain ROT2, stronger effect = lower value 0.995 | locus YBR231C, strain swc5, stronger effect = lower value 0.988 | locus YBR279W, strain paf1, stronger effect = lower value 0.982 | locus YCL011C, strain gbp2, stronger effect = lower value 1 | locus YCL016C, strain dcc1, stronger effect = lower value 0.979 | locus YCL029C, strain bik1, stronger effect = lower value 0.996 | locus YCL061C, strain MRC1, stronger effect = lower value 0.986 | locus YCL069W, strain vba3, stronger effect = lower value 0.997 | locus YCR088W, strain abp1, stronger effect = lower value 0.998 | locus YDL005C, strain med2, stronger effect = lower value 0.999 | locus YDL035C, strain GPR1, stronger effect = lower value 1.03 | locus YDL040C, strain nat1, stronger effect = lower value 0.994 | locus YDL074C, strain BRE1, stronger effect = lower value 1.03 | locus YDL101C, strain DUN1, stronger effect = lower value 1 | locus YDL185W, strain tfp1, stronger effect = lower value 0.992 | locus YDL192W, strain arf1, stronger effect = lower value 0.998 | locus YDR001C, strain nth1, stronger effect = lower value 0.992 | locus YDR069C, strain doa4, stronger effect = lower value 0.998 | locus YDR101C, strain arx1, stronger effect = lower value 1.01 | locus YDR137W, strain rgp1, stronger effect = lower value 0.963 | locus YDR150W, strain NUM1, stronger effect = lower value 1 | locus YDR159W, strain sac3, stronger effect = lower value 0.99 | locus YDR162C, strain NBP2, stronger effect = lower value 1 | locus YDR195W, strain ref2 0.993 | locus YDR297W, strain sur2, stronger effect = lower value 0.99 | locus YDR318W, strain mcm21, stronger effect = lower value 0.994 | locus YDR334W, strain swr1, stronger effect = lower value 0.996 | locus YDR335W, strain msn5, stronger effect = lower value 1 | locus YDR388W, stronger effect = lower value 0.997 | locus YDR392W, strain spt3, stronger effect = lower value 0.952 | locus YDR502C, strain sam2, stronger effect = lower value 1.01 | locus YEL003W, strain gim4, stronger effect = lower value 1 | locus YEL037C, strain rad23, stronger effect = lower value 0.997 | locus YEL061C, strain CIN8 (second series), stronger effect = lower value 0.996 | locus YEL061C, strain CIN8, stronger effect = lower value 1 | locus YER015W, strain faa2, stronger effect = lower value 1 | locus YER016W, strain bim1, stronger effect = lower value 1.01 | locus YER110C, stronger effect = lower value 0.975 | locus YER111C, strain swi4, stronger effect = lower value 0.988 | locus YER155C, strain BEM2 (second series), stronger effect = lower value 0.983 | locus YER155C, strain BEM2, stronger effect = lower value 0.986 | locus YER167W, strain BCK2, stronger effect = lower value 0.985 | locus YFR010W, strain ubp6, stronger effect = lower value 0.996 | locus YGL078C, strain dbp3, stronger effect = lower value 0.98 | locus YGL086W, strain mad1, stronger effect = lower value 1.01 | locus YGL167C, strain pmr1, stronger effect = lower value 1 | locus YGL173C, strain kem1, stronger effect = lower value 1 | locus YGL227W, strain vid30, stronger effect = lower value 0.986 | locus YGL240W, strain doc1, stronger effect = lower value 0.988 | locus YGL248W, strain PDE1, stronger effect = lower value 0.993 | locus YGL253W, strain hxk2, stronger effect = lower value 1.01 | locus YGR078C, strain PAC10, stronger effect = lower value 1.01 | locus YGR135W, strain pre9, stronger effect = lower value 0.942 | locus YGR252W, strain gcn5, stronger effect = lower value 0.988 | locus YHR013C, strain ard1, stronger effect = lower value 0.969 | locus YHR027C, strain rpn1, stronger effect = lower value 0.997 | locus YHR030C, strain SLT2, stronger effect = lower value 0.993 and 1 | locus YHR079C, strain IRE1 (second series), stronger effect = lower value 0.991 | locus YHR079C, strain IRE1, stronger effect = lower value 0.985 | locus YHR094C, strain hxt1, stronger effect = lower value 0.974 | locus YHR129C, strain ARP1, stronger effect = lower value 0.992 | locus YHR142W, strain chs7, stronger effect = lower value 1 | locus YHR200W, strain rpn10, stronger effect = lower value 0.992 | locus YIL066C, strain RNR3, stronger effect = lower value 0.987 | locus YIL073C, strain SPO22, stronger effect = lower value 0.977 | locus YIL125W, strain kgd1, stronger effect = lower value 1 | locus YIR030C, strain dcg1, stronger effect = lower value 0.993 | locus YJL092W, strain hpr5, stronger effect = lower value 0.992 | locus YJL095W, strain BCK1 (second series), stronger effect = lower value 0.998 | locus YJL095W, strain BCK1, stronger effect = lower value 0.965 and 1 | locus YJL115W, strain asf1, stronger effect = lower value 0.996 | locus YJL129C, strain trk1, stronger effect = lower value 0.993 | locus YJL134W, strain LCB3, stronger effect = lower value 0.991 | locus YJL154C, strain vps35, stronger effect = lower value 0.998 | locus YJL164C, strain tpk1, stronger effect = lower value 0.996 | locus YJL166W, strain qcr8, stronger effect = lower value 0.989 | locus YJL168C, strain set2, stronger effect = lower value 0.99 | locus YJL187C, strain SWE1 (second series), stronger effect = lower value 0.985 | locus YJL187C, strain SWE1, stronger effect = lower value 1.01
